Drawing on PubChem BioAssay (NCI), this text covers growth inhibition for 40 compounds.

Where “and” joins values, the source holds several entries; their conditions need not be identical. Identical values can stand only once. The panel holds about 79,000 compounds, 15% with a hit somewhere; the sample as a whole holds those more often. Values without a mark were called inactive. Calls of active or inactive are those of the source. Rule as the data show it: active = growth inhibition above about 70%; inactive = the rest.

One assay is described as follows: NCI Yeast Anticancer Drug Screen. Data for the rad50 strain (AID 155).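 Also: 0% = growth of vehicle-only cultures of the same strain.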 The following applies: S. cerevisiae rad50 strain growth inhibition, active compounds read high; at 50.0 µM unless noted. Put shortly:
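Readout: growth inhibition relative to vehicle-treated cultures. Compound exposure was carried out in a genetically defined yeast strain deficient in DNA damage repair.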
On to `O=C(NSN1CCOCC1)c1ccccc1`, for which the growth inhibition is 38.8%.

As to `O=C(NO)c1ccccc1`, the growth inhibition is 17.1%. Regarding `N#CCCC(C#N)(CCC#N)C(N)=O`, the growth inhibition was 11.9%.

`CCCCCCCCCCCCC(C)O` (stereo not given): the growth inhibition was -23.2%.

As for `FC(F)(F)c1ccc2ccc3ccc(Cl)cc3c2c1`, the growth inhibition was -7.5%. Take `Nc1ncnc2c1ncn2CC(O)CN(CCO)CCO` (stereo not given): the growth inhibition was 13.1%. Same read-out and setting: the result for `CSC(N)=Nc1cccc2ccccc12` reads -44.2%; that for `O=C(c1ccc([N+](=O)[O-])cc1)N(Cc1ccccc1)Cc1ccccc1` (tested in a mixture with another compound), -7%; that for `O=C(O)Cc1ccc(C(=O)O)cc1`, 21.2%.

As for `C=C1c2nc3ccccc3n2C=C(c2ccccc2)N1c1ccc(OC)cc1`, the growth inhibition is -6.5%. For the compound `CC1CC(=O)Nc2nc3ccccc3n21` (stereo not given), the growth inhibition is 7.15%. On the same count and under the same terms, as for `COc1ccc2[nH]c3ccccc3c(=O)c2c1`, the figure is 12.6%; as for `OC1(C2(O)CCCC2)CCCC1`, 14.1%. For `Cc1ccc(C(CC(=O)C(C)(C)CN2CCCCC2)SCCS(=O)(=O)O)cc1` (stereo not given), the growth inhibition was 7.5%. For the compound `CC1=CC(=O)CC(C)(C)C1`, the growth inhibition is 1.45%. Turning to `C=C1CC(c2ccccc2)(c2cccs2)OC1=O` (stereo not given), the growth inhibition was 67.7%. In the case of `Cc1cc(=O)[nH]c2[nH]c(=O)ccc12`, the growth inhibition was -11.4%. On to `Cn1c(=O)c2nc(SCC(=O)O)n(C)c2n(C)c1=O`, for which the growth inhibition is 3.6%. In the case of `CCOC(=N)n1c(=O)n(C2=NCCN2)c2ccccc21`, the growth inhibition is 0.45%.

Take `CC(C)C1N(N2C(=O)CS(=O)(=O)C2C(C)C)C(=O)CS1(=O)=O` (stereo not given): the growth inhibition is 3.45%. For the compound `COC(=O)c1cccc(C(=O)OC)c1`, the growth inhibition is -33.1% and 14.2%. In the case of `CC1=C(C)C(C#N)(C(=O)CBr)C(=N)O1` (stereo not given), the growth inhibition was 37.4%.

As to `c1ccc2c(c1)ccc1c[n+]3ccccc3cc12`, the growth inhibition was 26.6%. As to `CN(C)c1c2ccccc2c(NC=O)c2ccccc12`, the growth inhibition was 3.45%. As to `CNS(=O)(=O)c1ccc(C)c(C)c1`, the growth inhibition was -0.5%.

A further assay in a line: NCI Yeast Anticancer Drug Screen. Data for the mec2-1 strain (AID 157). To be noted: S. cerevisiae mec2-1 strain, active compounds read high; at 50.0 µM unless noted. Put shortly: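 Yeast mec2-1 mutant treated with compound. Readout: growth inhibition vs vehicle controls.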
With `COC(=O)C1(CC(=O)c2c(C)[nH]c3ccccc23)NC(=S)NC(=O)C1C#N` (stereo not given), the growth inhibition is 14.7%. Regarding `O=C1NC(N/N=C\C(O)C(O)C(O)CO)=N/C1=C/c1ccc(Cl)cc1` (stereo not given), the growth inhibition was 37% and 43%.

For `O=c1[nH]c2cc(Cl)c([N+](=O)[O-])cc2o1`, the growth inhibition is -0.5%.

In the case of `COc1cccc(-c2cc(=O)c3cc(C)cnc3[nH]2)c1`, the growth inhibition was 3.85%. Turning to `COc1cc2c3cc1Oc1cc(ccc1O)C[C@@H]1c4c(cc(OC)c(O)c4Oc4ccc(cc4)C[C@@H]3[N+](C)(C)CC2)CC[N+]1(C)C`, the growth inhibition is -43.1%. For the compound `CC(C)(CN1CCCCC1)C(=O)CC(SCCN)c1ccc(Cl)cc1` (stereo not given), the growth inhibition is 0.65%.

Take `COc1cc(OC)c(I)cc1Cl`: the growth inhibition was -37.5%.

Turning to `CCCCN1CCC(N)=NC1=O`, the growth inhibition was -24.9%.

As for `CCO/C(C)=N\OC(=O)C(F)(F)F`, the growth inhibition is -15.3%. `COC(=O)c1nnn(-c2ccc(Cl)cc2C)c1C(=O)c1ccc(OC)cc1`: the growth inhibition was 0.95%. For `CC(O)CNc1nc(N)[nH]c(=O)c1[N+](=O)[O-]` (stereo not given), the growth inhibition is 2.35%. Consider `CC1=NN(c2ccc(S(=O)(=O)O)cc2)C(=O)C1N=Nc1ccc(-c2ccc(N=Nc3ccc(O)c(C(=O)O)c3)c(C)c2)cc1C` (stereo not given), for which the growth inhibition is 20.9%. Same read-out and setting: as for `O=C(O)c1cc([N+](=O)[O-])cc([N+](=O)[O-])c1-c1ccccc1`, the figure is -2.6%; as for `N#Cc1c(N2CCCC2)nsc1Nc1ccc(F)cc1`, 2.85%; as for `CC(C)CCO/N=C(\N)N=C(N)N`, -5.8%. Consider `O=C(NSN1CCOCC1)c1ccccc1`, for which the growth inhibition was 25.8%.

As to `O=C(NO)c1ccccc1`, the growth inhibition was -29.6%. Still for that read-out and setting: the result for `N#CCCC(C#N)(CCC#N)C(N)=O` reads -18%; that for `CCCCCCCCCCCCC(C)O` (stereo not given), -50.1%; that for `FC(F)(F)c1ccc2ccc3ccc(Cl)cc3c2c1`, -24%.

On to `Nc1ncnc2c1ncn2CC(O)CN(CCO)CCO` (stereo not given), for which the growth inhibition was 7.95%. On to `CSC(N)=Nc1cccc2ccccc12`, for which the growth inhibition was -59%. As for `O=C(c1ccc([N+](=O)[O-])cc1)N(Cc1ccccc1)Cc1ccccc1` (tested in a mixture with another compound), the growth inhibition is 15.7%. Consider `O=C(O)Cc1ccc(C(=O)O)cc1`, for which the growth inhibition was -1.25%. As for `C=C1c2nc3ccccc3n2C=C(c2ccccc2)N1c1ccc(OC)cc1`, the growth inhibition is 15.3%.

Turning to `CC1CC(=O)Nc2nc3ccccc3n21` (stereo not given), the growth inhibition was 6.65%. Same read-out and setting: the result for `COc1ccc2[nH]c3ccccc3c(=O)c2c1` reads -3.2%; that for `OC1(C2(O)CCCC2)CCCC1`, 8.4%. Take `Cc1ccc(C(CC(=O)C(C)(C)CN2CCCCC2)SCCS(=O)(=O)O)cc1` (stereo not given): the growth inhibition is -7.95%. On the same count and under the same terms, as for `CC1=CC(=O)CC(C)(C)C1`, the figure is 5.95%. For the compound `C=C1CC(c2ccccc2)(c2cccs2)OC1=O` (stereo not given), the growth inhibition is 93.6% (active). As for `Cc1cc(=O)[nH]c2[nH]c(=O)ccc12`, the growth inhibition is 0.05%. On to `Cn1c(=O)c2nc(SCC(=O)O)n(C)c2n(C)c1=O`, for which the growth inhibition was 6.2%. For the compound `CCOC(=N)n1c(=O)n(C2=NCCN2)c2ccccc21`, the growth inhibition is 0.35%. On to `CC(C)C1N(N2C(=O)CS(=O)(=O)C2C(C)C)C(=O)CS1(=O)=O` (stereo not given), for which the growth inhibition is -15.1%.

In the case of `COC(=O)c1cccc(C(=O)OC)c1`, the growth inhibition was -3.45% and -1.6%.

As to `CC1=C(C)C(C#N)(C(=O)CBr)C(=N)O1` (stereo not given), the growth inhibition is 28.1%. Consider `c1ccc2c(c1)ccc1c[n+]3ccccc3cc12`, for which the growth inhibition is 23.1%. Take `CN(C)c1c2ccccc2c(NC=O)c2ccccc12`: the growth inhibition was -14.9%. On the same count and under the same terms, the result for `CNS(=O)(=O)c1ccc(C)c(C)c1` reads -13.9%.
